# IL1B secr inh: qHTS for Inhibitors of Inflammasome Signaling: IL-1-beta AlphaLISA Primary Screen; activity change, % at 57.5 µM; actives 4.7% (n = 360,000); AID 743279, 2014; THP-1 LPS/ATP IL-1B secretion, AlphaLISA, 16 h; active compounds read low; in the data active means activity change below about -50%; inconclusive means mostly about -30% to -49%
#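 Secreted IL-1B measured by AlphaLISA bead assay after 16 h compound exposure of THP-1 cells; compounds (final up to 57.5 uM) added 1 h before LPS (250 ng/mL) and ATP (1.25 mM) stimulation; lower signal means less secretion.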
# TDP1 cell CPT: qHTS for Inhibitors of human tyrosyl-DNA phosphodiesterase 1 (TDP1): qHTS in cells in presence of CPT. chicken DT40 Tdp1-/-;hTDP1 cells + 20 nM CPT, ATP luminescence, 48 h. Potency, µM (titrated, usually from 46.2 µM), for the others: top-dose activity change, negative = growth inhibition, actives largely listed as inhibitors. actives 12% (n = 420,000). AID 686979, 2013; further: potency means the concentration at half of the fitted maximal effect; nearly all actives have a fitted effect of over 55% in size
#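 Chicken DT40 Tdp1-/- cells complemented with human TDP1, 400 cells/well, exposed to compounds plus 20 nM camptothecin for at least 48 h at 37 C; viability read as ATP content by CellTiter-Glo luminescence.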
# HT1080-NT tox: qHTS for induction of synthetic lethality in tumor cells producing 2HG: qHTS for the HT-1080-NT fibrosarcoma cell line | Potency, µM (doses to about 46.1 µM), inactives show top-dose activity, negative = less viability, hits mostly cytotoxic | actives 1.6% (n = 360,000) | HT-1080-NT fibrosarcoma viability, CellTiter-Glo ATP luminescence, 48 h;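 further: NT is the 2HG producing partner of a matched IDH1 knockdown line; potency means the concentration at half of the fitted maximal effect; 0% = DMSO-treated cells and -100% = media-only wells without cells; nearly all actives have a fitted effect of over 55% in size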
#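 Viability by CellTiter-Glo luminescence after 48 h compound exposure at 37C of HT-1080-NT cells (750/well, RPMI, 5% FBS). % activity scaled between DMSO wells and medium-only wells, then curve-fitted and categorized by curve class.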
# DT40 TDP1 no CPT: qHTS for Inhibitors of human tyrosyl-DNA phosphodiesterase 1 (TDP1): qHTS in cells in absence of CPT. DT40 Tdp1-/- hTDP1 cells, no CPT, ATP luminescence, 48 h. Potency, µM (top dose mostly 46.2 µM), for the others: at the top dose activity change, negative = growth inhibition, usual class: inhibitors. actives 15% (n = 420,000); further: potency means the concentration at half of the fitted maximal effect; nearly all actives have a fitted effect of over 55% in size
#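 Seeded 400 DT40-hTDP1 cells/well (vehicle DMSO, no 20 nM CPT); pinned compounds; ≥48 hr at 37 °C; CellTiter-Glo luminescence as viability measure.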
# HT1080 IDH1KD tx: qHTS for induction of synthetic lethality in tumor cells producing 2HG: qHTS for the HT-1080-IDH1KD cell line | HT-1080 IDH1 knockdown viability, ATP luminescence, 48 h | Potency, µM (doses to about 46.1 µM), for inactives: top-dose activity, negative = toxicity, most hits filed as cytotoxic | actives 2% (n = 360,000) | AID 686971, 2013;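 further: potency means the concentration at half of the fitted maximal effect; 0% = DMSO wells and -100% = cell-free medium wells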
#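 Using the IDH1-knockdown HT-1080 line run in the same batch and compound series as the NT line, viability after 48 h at 37 °C was determined by CellTiter-Glo luminescence and expressed as % activity.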
# The depositor's hits bear a star; ? = inconclusive; / = not tested or not shown; [ ] = another dose, or the depositor's remark. Hits are enriched below; roughly 19% of the tested compounds scored in any of these assays. Unless noted, the call rests on the fitted dose curve; in most records, active means well fitted curve in the direction sought with a large enough effect; inconclusive means small, poorly fitted or top-dose-only effect, or another doubt; inactive means no such curve, though single readings can be large; an effect the other way counts as inactive or inconclusive. Unless noted, on the % scale 0 is the no-effect control and ±100 the full control effect.
SMILES,IL1B secr inh,TDP1 cell CPT,HT1080-NT tox,DT40 TDP1 no CPT,HT1080 IDH1KD tx
COc1ccc(F)cc1-c1cc(C(=O)N2CCc3ccccc3C2)[nH]n1,-10,?,?,?,9%
CCC(=O)N1CCCc2cc(S(=O)(=O)N3CCC(C(=O)NCc4ccc(F)cc4)CC3)ccc21,/,?,/,-29%,/
CCOc1ccc(-c2cc(C(=O)O)c3ccccc3n2)cc1,21,?,?,?,11µM*
COc1ccc(NC(=O)C2(C)CCN2C(=O)Cc2ccc(Cl)cc2Cl)cc1OC (centres undefined),-19,18µM*,4%,21µM*,1%
Cc1cc(=O)oc2cc(NC(=O)CCOc3ccccc3)ccc12,-5,19%,-3%,-23%,-3%
O=C(CC(NCc1cccnc1)C(=O)O)Nc1ccc(F)cc1 (centres undefined),/,-3%,/,7%,/
CCN1CCN(C(=O)c2ccc3c(c2)c(C)c(C)n3Cc2ccccc2)CC1,-15,?,-2%,-43%,-22%
O=S(=O)(c1ccc(F)cc1)c1snnc1-c1ccccc1,-100*,4.1µM*,6.5µM*,2.9µM*,?
CCc1nnc(NC(=O)c2cc([N+](=O)[O-])ccc2N2CCOCC2)s1,-4,21%,9%,3%,10%
O=C(Nc1ccccc1C(=O)Nc1ccccn1)c1cc(F)c(F)cc1Cl,-3,-21%,2%,-19%,-10%
C=CCN(C/C(=N\O)c1sc(C(=O)OCC)nc1C)c1cccc(Br)c1,12,?,-24%,?,-11%
CCOc1ccc2oc(C(=O)N(C)CC(=O)Nc3ccc(OCC)c(OCC)c3)c(C)c2c1,-6,?,0%,18µM*,0%
O=C(Nc1ccc(Cl)cc1)NN1CCCCCC1,-16,3%,-3%,-18%,-10%
COCCN1C(=O)CCC1(C)c1nnnn1-c1ccc2c(c1)OCCO2 (centres undefined),0,2%,15%,-15%,17%
Cc1nc(Sc2ccc(Cl)cc2)c(C#N)c(C)c1[N+](=O)[O-],/,?,?,10µM*,?
Cc1cccc(Nc2c3c(nc4ccccc24)CCC3)c1,/,15µM*,15µM*,18µM*,21µM*
COc1ccc(-c2nc(-c3ccccc3)c(-c3cc([N+](=O)[O-])ccc3C)[nH]2)cc1O,-1,?,?,15µM*,?
COc1ccc(C(=O)OC(COc2ccccc2)Cn2ccnc2)cc1 (centres undefined),-90*,-12%,-13%,?,-15%
CCOc1ccc(Nc2nc(N3CCCCC3)nc(N3CCCCC3)n2)cc1,6,-21%,4%,?,9%
O=C(N/N=C/c1ccc2c(c1)OCO2)c1ccc(COCC(F)(F)C(F)F)cc1,5,-13%,1µM*,1%,1.3µM*
COc1cc(C(=O)NCC2CCCO2)cc(Br)c1OCc1ccccc1 (centres undefined),-8,?,9%[9.24 µM],?,-3%
COc1ccc(OC)c(C2=Nn3c(nnc3-c3cc(OC)c(OC)c(OC)c3)SC2)c1,0,21µM*,?,16µM*,?
CCC(CC)C(=O)c1c[nH]c(C(=O)NCc2ccncc2)c1,14,?,-5%,?,-2%
CC(=O)NC(CC(=O)NNC(=O)COc1c(C)cccc1C)c1ccccc1 (centres undefined),20,-1%,8%,-1%,6%

# Compound activity deposited in PubChem BioAssay by National Center for Advancing Translational Sciences (NCATS).
